High-throughput results (PubChem BioAssay)
A selection: hits, their analogues and other compounds. The true share with any hit is near 1.3%.
VACV Venus inh – vaccinia inhibition (Venus reporter). Vaccinia virus Venus reporter expression, fluorescence. Potency, µM (titrated, usually from 36.5 µM), for inactives: top-dose activity change, negative = inhibition, most hits filed as inhibitors. actives 0.46% (n = 330,000). AID 720580; calls by dose curve; tested in A549 cells; note: potency is the fitted concentration of half-maximal effect; % is set by controls: 0 for no effect and ±100 for the full control effect; nearly all actives have a fitted effect of over 30% in size
SARS PLpro yeast-1 – blocks SARS-CoV papain-like protease in a yeast assay; S. cerevisiae expressing SARS-CoV PLpro, growth rescue; Potency, µM (top dose mostly 32.9 µM), for the others: top-dose activity, positive = growth rescue, actives largely listed as activators; actives 0.19% (n = 330,000); calls by dose curve; note: potency is the fitted concentration of half-maximal effect; 0% is about no effect; nearly all actives have a fitted effect of over 55% in size
AmpC inh detg – inhibitors of E. coli AmpC beta-lactamase with detergent. P00811. AmpC hydrolysis of nitrocefin, absorbance 480 nm, 0.01% Triton. Potency, µM (titrated, usually from 114 µM), for the others: at the highest dose activity change, negative = inhibition, actives largely listed as inhibitors. actives 0.041% (n = 370,000). AID 485294;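 note: potency is the fitted concentration of half-maximal effect; 0% = no-compound wells and -100% = no-enzyme wells; nearly all actives have a fitted effect of over 25% in size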
Target sequence (P00811 whole entry, looked up): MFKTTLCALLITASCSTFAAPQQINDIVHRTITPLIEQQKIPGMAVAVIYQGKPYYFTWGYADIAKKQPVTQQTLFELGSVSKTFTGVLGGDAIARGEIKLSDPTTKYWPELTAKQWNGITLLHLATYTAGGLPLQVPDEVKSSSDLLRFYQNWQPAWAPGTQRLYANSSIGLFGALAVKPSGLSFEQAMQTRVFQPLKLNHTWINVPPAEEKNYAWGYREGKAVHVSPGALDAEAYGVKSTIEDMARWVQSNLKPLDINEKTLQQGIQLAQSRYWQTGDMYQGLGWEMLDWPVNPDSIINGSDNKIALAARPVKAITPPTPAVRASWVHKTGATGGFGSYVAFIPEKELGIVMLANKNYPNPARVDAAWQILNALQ
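AmpC (5.3 nM in the dispensed reagent) in 20 mM phosphate pH 7.0 with 0.01% (detergent screen) or 0.0001% Triton X-100 was preincubated with compounds for 15 min at room temperature. Nitrocefin was then added from an 800 uM solution, and hydrolysis was followed at 480 nm.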
Vaccinia mCherry – vaccinia inhibition (mCherry reporter); Vaccinia virus mCherry reporter infection, fluorescence; Potency, µM (series often up to 36.5 µM), inactives show at the top dose activity change, negative = inhibition, most hits filed as inhibitors; actives 0.63% (n = 310,000); AID 720579; calls by dose curve; tested in A549 cells; note: potency is the fitted concentration of half-maximal effect; % is set by controls: 0 for no effect and ±100 for the full control effect; nearly all actives have a fitted effect of over 35% in size
AmpC inh no detg – AmpC beta-lactamase inhibition without detergent; P00811; AmpC nitrocefin hydrolysis, absorbance 480 nm, 0.0001% Triton; Potency, µM (doses to about 57.1 µM), for inactives: at the highest dose activity change, negative = inhibition, hits mostly inhibitors; actives 0.52% (n = 330,000); AID 485341;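 note: potency is the fitted concentration of half-maximal effect; plate controls were no compound for no effect and no enzyme for full effect; nearly all actives have a fitted effect of over 20% in size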
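20 mM phosphate pH 7.0 + 0.01% (detergent screen) or 0.0001% Triton X-100; 5.3 nM AmpC reagent; cpd preinc 15 min RT; nitrocefin (800 uM stock) to start; A480 q20 s × 4 min; Activity was normalised to no-enzyme and no-compound control wells.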
SARS PLpro yeast-2 – Inhibits SARS-CoV PLP in yeast, hit validation | actives 19% (n = 1,000) | yeast expressing SARS-CoV PLpro, growth phenotype rescue | shares compounds with SARS PLpro yeast-1 | calls only | AID 652038; call rule not given here
* = called active by the depositor; i = inactive; ? = inconclusive; nt = no result given; + = active, no number; [ ] = another dose, or the depositor's remark. Unless noted, calls come from the whole dose curve; as a rule, active = well fitted curve in the direction sought with a large enough effect; inconclusive = small, poorly fitted or top-dose-only effect, or another doubt; inactive = no such curve, though single readings can be large; an effect the other way counts as inactive or inconclusive.

SMILES	VACV Venus inh	SARS PLpro yeast-1	AmpC inh detg	Vaccinia mCherry	AmpC inh no detg	others
CCNC(=S)NNC(=O)C1CCCCC1	nt	4µM*	0%	nt	-22%	SARS PLpro yeast-2=i
Cc1ccc(C(=O)Nc2nc(-c3ccccc3)c(-c3ccccc3)o2)cc1	-7%	10µM*	-9%	-22%	-22%	SARS PLpro yeast-2=+
Cc1ccc(C23CC4CC(CC(CN)(C4)C2)C3)cc1	?	-1%	-11%	?	48%
CC(=O)N1CCc2c(sc(NC(=O)CSc3ccccc3)c2-c2nc3ccccc3s2)C1	-3%[7.34 µM]	nt	1%	-1%[7.34 µM]	nt
CCCCN=C[C@]12CCC(O)CC1(O)CCC1[C@@H]2CC[C@]2(C)[C@H](C3C=CC(=O)O3)CCC12O (some centres not stated)	0.32µM*	0%	-5%	0.32µM*	-4%
CCCS(=O)(=O)NCc1c(C)ncc2c1CCN(C(=O)c1cccc(Cl)c1F)C2	-7%	nt	nt	-8%	nt
COc1ccc(-c2cc(C(=O)Oc3ccccc3)c3cc(C)ccc3n2)cc1	-20%	nt	19%	-17%	nt
O=C(CN1CCCCC1)c1ccc(OC(F)F)cc1	-7%	?	-1%	-12%	-19%	SARS PLpro yeast-2=i
Cc1oc(-c2ccccc2NS(C)(=O)=O)nc1CN(C)Cc1ccc(Cl)cc1	-1%	nt	nt	-9%	nt
NC(=O)C1(N2CCCCC2)CCN(Cc2nc3ccccc3c(=O)[nH]2)CC1	4%	1%	4%	i	0.32µM*
O=C(Nc1nc(-c2ccccc2)cs1)C1c2ccccc2Oc2ccccc21	-14%	5%	5%	-13%[1.46 µM]	0.18µM*
COCCNC(=S)N/N=C(\C)c1ccc2cc(OC)ccc2c1	-24%	8.9µM*	-4%	?	-52%	SARS PLpro yeast-2=i
CCOC(=O)N1CCN(S(=O)(=O)c2ccc(C(=O)NNc3nc4cc(C)cc(C)c4s3)cc2)CC1	?	7.9µM*	-1%	13µM*	20%	SARS PLpro yeast-2=?
CC(C)(C)c1cc(C(=O)N/N=C/c2ccccc2O)n(-c2ccccc2)n1	?	14µM*	1%	?	-31%	SARS PLpro yeast-2=i
Cc1ccc(NC(=O)c2cc(C)n(-c3ccccc3)c2C)cc1	-14%	-63%	5%	-7%	-28%
CCOC(=O)C1=C(COC(=O)/C=C/c2ccco2)NC(=O)NC1C (configuration not stated)	-10%	?	-23%	-10%	-10%	SARS PLpro yeast-2=i
O=C(CP(=O)(c1ccccc1)c1ccccc1)N/N=C/c1cc(Br)cc(Br)c1O	-4%	2.5µM*	-2%	-10%	-43%	SARS PLpro yeast-2=+
COc1ccc(C(Nc2ccccn2)c2oc(CO)cc(=O)c2O)cc1 (configuration not stated)	4%	11µM*	?	i	-15%	SARS PLpro yeast-2=i
O=C(Nc1ccc(C(F)(F)F)cc1)C1CCCN(S(=O)(=O)c2cccc3cccnc23)C1 (configuration not stated)	-12%	nt	9%	-28%	nt
COc1cc(C2c3cc4c(cc3CC3COC(=O)C32)OCO4)cc(OC)c1O (configuration not stated)	?	nt	nt	-24%	nt
O=C(Nc1ccc(N2CCN(C(=O)c3ccccc3)CC2)c(Cl)c1)c1ccco1	?	-8%	-2%	-25%	-24%
Cc1cccc2sc(NNC(=O)c3ccc(S(=O)(=O)N4CCc5ccccc5C4)cc3)nc12	?	10µM*	-9%	?	14µM*	SARS PLpro yeast-2=+
COC(=O)C1=CN(c2ccc(OC)cc2)C(N)=C(C#N)C1c1cccc2ccccc12 (configuration not stated)	-15%	nt	nt	?	nt
CCC(=NNC(=O)c1ccc2c(c1)nc(C)n2CC)c1cc(F)ccc1O	?	10µM*	nt	10µM*	71%	SARS PLpro yeast-2=i
Nc1nc2c(s1)COc1ccccc1-2	-29%	-7%	6%	?	-17%
Oc1cccc(C(Nc2nccs2)c2ccc3cccnc3c2O)c1 (configuration not stated)	?	0.45µM*	8%	16µM*	-42%	SARS PLpro yeast-2=+
NC(=S)N/N=C/c1ccccc1	?	2.5µM*	-2%	5.6µM*	-11%	SARS PLpro yeast-2=+
